Measured values reported in PubChem BioAssay AID1159580 (chemical genetic matrix, 2015).
The campaign covered roughly 5,500 compounds. About 2,000 (36%) were called active. Roughly 18% stayed inconclusive and do not appear here. Cut-off read from the data, not from the text of the source: active = normalized growth mostly below about 0.91 (no sharp cut-off); inconclusive = no clear call, values can overlap the other calls; inactive = mostly above about 0.92. Some of the results follow.

Experiment: chemical genetic growth profiling, strain panel (AID 1159580);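 note: tested at 20 µM; growth read once vehicle control cultures reached saturation at 30 °C; 1 = growth at the plate median or of vehicle wells; lower values mean less growth of the strain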
Conditions: S. cerevisiae deletion strains, growth OD

Measured: normalized growth

O=C(Nc1ccc(Cl)cc1Cl)c1cnccn1
inactive: locus YAL013W, strain DEP1, stronger effect = lower value 0.943 | locus YBR229C, strain ROT2, stronger effect = lower value 0.963 | locus YCL061C, strain MRC1, stronger effect = lower value 0.98 | locus YDL101C, strain DUN1, stronger effect = lower value 0.982 | locus YDL134C, strain PPH21, stronger effect = lower value 0.989 | locus YDR150W, strain NUM1, stronger effect = lower value 0.989 | locus YEL061C, strain CIN8, stronger effect = lower value 0.95 | locus YGR078C, strain PAC10, stronger effect = lower value 0.991 | locus YHR087W, strain rtc3, stronger effect = lower value 0.973 | locus YJR043C, strain POL32, stronger effect = lower value 1.01 | locus YJR075W, strain HOC1, stronger effect = lower value 1.01 | locus YLR058C, strain SHM2 (second series), stronger effect = lower value 0.975 | locus YLR262C, strain YPT6, stronger effect = lower value 0.87 | locus YML094W, strain GIM5, stronger effect = lower value 0.91 | locus YMR219W, strain ESC1, stronger effect = lower value 0.99 | locus YMR263W, strain SAP30, stronger effect = lower value 0.966 | locus YNL153C, strain GIM3, stronger effect = lower value 0.98 | locus YNL298W, strain CLA4 (second series), stronger effect = lower value 0.911 | locus YNL322C, strain KRE1, stronger effect = lower value 0.986 | locus YNR030W, strain Alg12, stronger effect = lower value 0.94 | locus YOL006C, strain TOP1, stronger effect = lower value 0.773 | locus YPL055C, strain LGE1, stronger effect = lower value 0.9 | locus YPL241C, strain CIN2, stronger effect = lower value 0.9 | locus YPR135W, strain CTF4, stronger effect = lower value 0.768
active: locus YHR030C, strain SLT2, stronger effect = lower value 0.606 | locus YKL190W, strain CNB1, stronger effect = lower value 0.862 | locus YLR039C, strain RIC1, stronger effect = lower value 0.788 | locus YLR085C, strain ARP6, stronger effect = lower value 0.656
